The list is not random: actives were taken first. Their share in the collection is about 19%.
HT1080NT lethal – kills 2HG-producing HT-1080-NT fibrosarcoma cells; HT-1080-NT fibrosarcoma viability, CellTiter-Glo ATP luminescence, 48 h; AID 686970; hit rate 1.6% among 360,000; Potency, µM (highest dose often 46.1 µM), hits mostly cytotoxic;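 also: NT is the 2HG producing partner of a matched IDH1 knockdown line; nearly all actives have a fitted effect of over 55% in size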
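A 48-hour cytotoxicity screen used HT-1080-NT cells plated 2 hours before compound delivery. ATP-based CellTiter-Glo luminescence measured viability, normalized to DMSO and no-cell controls.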
IL-1B inflam inh – blocks inflammasome-driven IL-1 beta release; hit rate 4.7% among 360,000; THP-1 LPS/ATP IL-1B secretion, AlphaLISA, 16 h; active compounds read low; activity change, % at 57.5 µM; AID 743279; in the data active = activity change below about -50%; inconclusive = mostly about -30% to -49%
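Secreted IL-1B measured by AlphaLISA bead assay after 16 h compound exposure of THP-1 cells; compounds (final up to 57.5 uM) added 1 h before LPS (250 ng/mL) and ATP (1.25 mM) stimulation; lower signal means less secretion.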
DT40 TDP1 CPT – DT40-hTDP1 cell growth loss with CPT; chicken DT40 Tdp1-/-;hTDP1 cells + 20 nM CPT, ATP luminescence, 48 h; Potency, µM (highest dose often 46.2 µM), usual class: inhibitors; hit rate 12% among 420,000; AID 686979; also: nearly all actives have a fitted effect of over 55% in size
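Cell growth measured by CellTiter-Glo luminescence after a minimum 48 h, 37 C compound exposure with 20 nM CPT in Tdp1-knockout DT40 cells stably expressing hTDP1, seeded 400/well; qHTS titration format.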
DT40 TDP1 no CPT – qHTS for Inhibitors of human tyrosyl-DNA phosphodiesterase 1 (TDP1): qHTS in cells in absence of CPT | hit rate 15% among 420,000 | Potency, µM (highest dose often 46.2 µM), hits mostly inhibitors | DT40 Tdp1-/- hTDP1 cells, no CPT, ATP luminescence, 48 h; also: nearly all actives have a fitted effect of over 55% in size
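Cells were dispensed at 400 per well, compounds added by pin tool, plates incubated ≥48 hr at 37 °C, then CellTiter-Glo added for 30 min at room temperature before luminescence reading. Line: DT40 Tdp1-/- complemented with hTDP1; camptothecin omitted.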
HT1080 IDH1KD tx – HT-1080 IDH1 knockdown cell toxicity (counter line). HT-1080 IDH1 knockdown viability, ATP luminescence, 48 h. Potency, µM (titrated, usually from 46.1 µM), hits mostly cytotoxic. hit rate 2% among 360,000. AID 686971
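HT-1080-IDH1KD cells (IDH1 knocked down), 750/well in RPMI with 5% FBS, treated with compound 48 h at 37 degrees C. Viability by CellTiter-Glo luminescence, normalised to DMSO and no-cell wells; concentration-response curves classed.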
A number is an active result; - = inactive; ? = inconclusive; . = no result shown; [ ] = dose if it differs, or a comment. Unless noted, calls follow the shape of the dose curve; as a rule, active = well fitted curve in the direction sought with a large enough effect; inconclusive = small, poorly fitted or top-dose-only effect, or another doubt; inactive = no such curve, though single readings can be large; an effect the other way counts as inactive or inconclusive.

SMILES	HT1080NT lethal	IL-1B inflam inh	DT40 TDP1 CPT	DT40 TDP1 no CPT	HT1080 IDH1KD tx
O=C(Cn1nc(-c2ccccc2)c2ccccc2c1=O)Nc1cccc(O)c1	-	-52	-	-	-
CN(C)c1nc(N(C)C)nc(N(C#N)CN2C(=O)c3ccccc3S2(=O)=O)n1	-	-	-	-	-
Cc1cccc(N2CCN(C(=O)Cn3ncc4c3-c3ccccc3OC4)CC2)c1C	.	.	18µM	16µM	.
O=C(CCl)Nc1ccc(N=Nc2ccccc2)cc1	?	-98	2.9µM	?	-
CCOC(=O)N1CCN(C(=O)Nc2ccc3nc(C)sc3c2)CC1	-	-	-	-	-
COc1ccc(N2CC(C(=O)N[C@H](C(=O)NC3CCCCC3)C(C)C)CC2=O)cc1 (stereo partly drawn)	-	-	-	-	-
C(=C\c1ccccc1)/CN1CCN(C(c2ccccc2)c2nnnn2C2CCCC2)CC1 (stereo not drawn)	?	-	18µM	23µM	?
O=C(NNc1ccc([N+](=O)[O-])cc1[N+](=O)[O-])c1ccco1	18µM	-62	15µM	21µM	?
CCOC(=O)C1(CC2CC2)CCN(Cc2cn[nH]c2-c2ccccc2)CC1	-	-	-	-	-
O=C(N/C(=C/c1cccc([N+](=O)[O-])c1)C(=O)N1CCCCCC1)c1ccco1	-	-	?	-	-
Cc1ccc(S(=O)(=O)N/N=C/c2cccc3nccnc23)cc1	-	-	13µM	15µM	-
O=C(NC1CCCCC1)C(c1cccs1)N(Cc1cccs1)C(=O)c1cccs1 (stereo not drawn)	?	-66	18µM	16µM	?
O=C(NC1CCc2ccccc21)c1cc(COc2ccc(F)cc2Cl)on1 (stereo not drawn)	-	-	-	-	-
COc1ccc(S(=O)(=O)c2c(O)c3ccc(C(=O)Nc4ccc(F)cc4)cc3[nH]c2=O)cc1	-	-	-	-	-
O=C(c1[nH]c(C(F)(F)F)nc1-c1ccccc1)N1CCN(c2ccncc2)CC1	-	-	-	-	-
O=C(Nc1ccccc1Oc1ccccc1)C1=COCCO1	-	-	-	-	-
CCCCOc1ccc(OCCNC(=O)c2ccco2)cc1	-	-	?	16µM	?
CCCCCC(=O)Nc1nc(C)c(-c2csc(Nc3ccc(Cl)cc3)n2)s1	-	-	?	13µM	?
O=[N+]([O-])c1cc(Cl)cc(/C=N\Nc2ccccn2)c1O	?	-	5.2µM	5.2µM	?
CN(Cc1cn(Cc2ccccc2)nc1-c1ccc2c(c1)OCO2)Cc1nccn1C	-	?	?	?	-
COc1ccc(NC(=O)COc2ccc(N(C)S(=O)(=O)c3ccc(Cl)cc3)cc2)cc1OC	-	-	7.3µM	4.6µM	-
CC12c3ccccc3C(c3ccccc31)C1C(=O)N(c3cccnc3)C(=O)C12 (stereo not drawn)	-	-	?	14.6µM	-
CCN(C(=O)COC(=O)CSc1ccccc1)c1c(N)n(Cc2ccccc2)c(=O)[nH]c1=O	-	-	-	-	-
CCc1ccc(CN2CCC(Oc3cc(C(=O)NC4CC4)ccc3OC)CC2)cc1	-	-	-	15µM	-
O=C(NCc1ccncc1)C(=O)NCC1OCCN1S(=O)(=O)c1cc(F)ccc1F (stereo not drawn)	-	-	-	-	-
SMILES	HT1080NT lethal	IL-1B inflam inh	DT40 TDP1 CPT	DT40 TDP1 no CPT	HT1080 IDH1KD tx
COc1ccc(CNC(=O)C2Cc3c(-c4cccc(F)c4)ccnc3O2)cc1OC (stereo not drawn)	?	-	8.2µM	?	-
CN(C)CCNc1cccc2sc3ccc(O)cc3c(=O)c12	9.2µM	-95	0.18µM	0.33µM	12µM
COc1ccc(S(=O)(=O)Nc2cccc3ccc(O)cc23)cc1	3.3µM	-	6.5µM	7.3µM	5.2µM
Cc1cccc(NC(=O)c2sc3nc(-c4ccccc4)cn3c2C)n1	-	-59	?	?	-
COc1ccccc1/C=C/CN1CCCC(CO)(CCc2ccccc2)C1 (stereo not drawn)	?	-94	21µM	?	?
Cc1ccccc1CC1(CO)CCCN(C(=O)c2cccc(Cl)c2)C1 (stereo not drawn)	-	-	-	?	-
COc1cc(NS(=O)(=O)c2ccc(NC(=O)c3ccc(OC)c(Br)c3)cc2)nc(OC)n1	.	.	-	-	.
CCc1cc2c(=O)n(Cc3ccco3)c(SCC(=O)N3CCCc4ccccc43)nc2s1	-	-	25.9µM	?	-
O=C(NC1CCCC1)c1ccc2c(c1)N(Cc1c(F)cccc1Cl)C(=O)c1ccccc1S2	.	.	16µM	16µM	.
C/C(=N\Nc1nc(-c2cc(C)ccc2C)cs1)c1cc2c(ccc3ccccc32)oc1=O	-	-	?	16µM	-
NCCSc1c(-c2ccc(Cl)cc2)[nH]c2ccccc12	-	-65	?	?	-
N#C/C(=N/Nc1ccc(OC(F)(F)F)cc1)C(N)=S	23µM	-64	2.3µM	1.6µM	16µM
Cc1csc(NC(=O)C2CCN(S(=O)(=O)c3cccs3)CC2)n1	-	-	?	-	-
O=C1C=C(c2ccc(-c3ccccc3)c(F)c2)C[C@@H](c2ccc(Cl)cc2)C1	-	-	21µM	?	-
COc1cc2c(cc1OC)C(C)N(C(=O)c1ccc(C)o1)CC2 (stereo not drawn)	?	-	26µM	21µM	?
O=C1NC[C@H](c2ccccc2)OC(=O)[C@H](Cc2ccc(F)cc2)C/C=C\C[C@H]1CC(=O)N(CCO)Cc1ccccc1	?	-60	10µM	8.2µM	?
COc1ccc(O)c(CN2CCC3(CCC(CNC(=O)c4ccccc4)O3)CC2)c1 (stereo not drawn)	.	.	-	?	.
NC(=O)c1nsc(C(=O)N(c2ccc3c(c2)OCO3)C(C(=O)NCC2CCCO2)c2ccc(F)cc2)c1N (stereo not drawn)	-	-	-	?	-
CCCn1nnc(NC(=O)C(C)C)n1	-	-	-	-	-
CNC(=S)Nc1cccc(S(=O)(=O)NCc2ccco2)c1	-	-	-	-	-
COCCn1c(=NC(=O)CSCC(=O)NC2CCCCC2)sc2cc(OC)ccc21	-	-	23.1µM	20.6µM	-
O=[N+]([O-])/C(C(Cl)=C(Cl)Cl)=C1\Nc2ccccc2O1	-	-	-	-	-

Assay outcomes as filed in PubChem BioAssay.
